Records with an inconclusive call do not appear. The source made the active and inactive calls. Calls follow the shape of the dose curve; as a rule, active = well fitted inhibition curve with a large enough effect; inconclusive = small, poorly fitted or top-dose-only effect; inactive = flat fitted curve, though single readings scatter.
% is scaled to controls: 0 for no effect and ±100 for the full control effect.

Chain of Calcium and integrin-binding protein 1 (Homo sapiens) (Q99828 whole entry, looked up): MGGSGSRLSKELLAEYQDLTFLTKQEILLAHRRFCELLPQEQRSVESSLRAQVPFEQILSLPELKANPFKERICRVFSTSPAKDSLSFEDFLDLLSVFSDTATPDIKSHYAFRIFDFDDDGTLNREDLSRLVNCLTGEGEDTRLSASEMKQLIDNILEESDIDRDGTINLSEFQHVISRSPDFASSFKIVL

The target of the test is Calcium and integrin-binding protein 1 (Homo sapiens) (UniProt Q99828). The experiment in a line: Primary qHTS for Identification of Calcium Integrin Binding Protein 1 (CIB1) Competitor (AID 1508620).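 Also: GST tagged CIB1 binding a fluorescein labelled alphaIIb integrin peptide tracer; top concentration of the series differs between compounds.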 Conditions: CIB1-GST / FITC-alphaIIb peptide fluorescence polarization; series mostly up to 114 µM; activity change, negative = inhibition: at the top concentration. The method, boiled down:
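Fluorescence polarization competition: CIB1-GST (1 uM final) preincubated with compound 15 min at room temperature, then FITC-labeled alphaIIb peptide (100 nM final) added for another 15 min. Polarization read at Ex 480/Em 540.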
On the technique in general: In qHTS, concentration-response curves come from the screen itself.
With `O=c1c2ccccc2nc2sc(NCc3ccc(Cc4ccccc4)cc3)nn12`, the “activity change, negative = inhibition” value was 2.75% (inactive).

As to `FC(F)(F)c1ccccc1-c1nc(NCc2ccc(-c3cccnc3)cc2)c2ccccc2n1`, the “activity change, negative = inhibition” value is 2.75% (inactive).

On to `N#Cc1c(-c2ccccc2C(F)(F)F)nc2ccccc2c1NCc1ccc(-c2ccnc(C(F)(F)F)c2)cc1`, for which the “activity change, negative = inhibition” value is 12.6% (inactive).

As to `COc1ccc(C2Oc3ccccc3C(=O)N2Cc2ccccc2)cc1COc1ccc(NC(C)=O)cc1` (stereo not given), the “activity change, negative = inhibition” value is -4.94% (inactive).

For `COc1cc(CNc2ncnc3ccc(-c4c(C)noc4C)cc23)cc(OC)c1OC`, the “activity change, negative = inhibition” value was 1.62% (inactive).

As for `O=C(c1ccccc1)N(C(=O)c1ccccc1)c1ncnc2c1C(c1ccccc1)c1c(ccc3ccccc13)O2` (stereo not given), the “activity change, negative = inhibition” value is 1.59% (inactive).

Turning to `O=C(Nc1cccc(Cc2ccccc2)n1)c1ccc(-c2cccc([N+](=O)[O-])c2)o1`, the “activity change, negative = inhibition” value was 1.05% (inactive).

Consider `NC(=O)c1cccc(-c2noc(-c3ccccc3C(F)(F)F)n2)c1`, for which the “activity change, negative = inhibition” value is -2.25% (inactive).

For the compound `c1nc(NCCc2cnc[nH]2)c2cc(-c3ccoc3)ccc2n1`, the “activity change, negative = inhibition” value was 8.29% (inactive).

With `Cc1cnc(-c2ccccc2N(C)C)nc1NCc1ccc(-c2cccnc2)cc1`, the “activity change, negative = inhibition” value is 3.11% (inactive).

As to `COc1ccc(S(=O)(=O)N2CCN(S(=O)(=O)c3ccc(OC)cc3)CC2)cc1`, the “activity change, negative = inhibition” value was -0.0373% (inactive).

Regarding `Cc1cc2c(s1)c1cnn(Cc3cccc(Cl)c3)c(=O)c1n2C`, the “activity change, negative = inhibition” value is 15% (inactive).

Regarding `CCOC(=O)C1CCN(c2ncc(-c3ccc4c(c3)OCCCO4)s2)CC1`, the “activity change, negative = inhibition” value is 2.57% (inactive).

Turning to `Cc1cc(C)nc(NC(=S)N2CCN(c3ccc(Cl)cc3F)CC2)c1`, the “activity change, negative = inhibition” value was -4.34% (inactive).

With `N#Cc1nc(Nc2ccccc2)nc(NC2CCCC2)n1`, the “activity change, negative = inhibition” value is -2.22% (inactive).

Take `Fc1cnc(-c2ccccc2C(F)F)nc1NCC1CCN(c2cnccn2)C1` (stereo not given): the “activity change, negative = inhibition” value was -2.93% (inactive).

As to `[O-][n+]1onc(-c2ccccc2)c1CO`, the “activity change, negative = inhibition” value was -2.62% (inactive).

Turning to `O=C(Cc1nnc(-c2ccncc2)s1)Nc1ccc(F)c(C(F)(F)F)c1`, the “activity change, negative = inhibition” value was 6.46% (inactive).

On to `COc1cccc(C2c3c(ncn(-c4cccc(Cl)c4)c3=N)Oc3ccc4ccccc4c32)c1` (stereo not given), for which the “activity change, negative = inhibition” value is 7.76% (inactive).

In the case of `COc1cc(O)c(C(CC(=O)N2CCC[C@@H](C)C2)c2ccc3c(c2)OCO3)c(OC)c1` (stereo not given in full), the “activity change, negative = inhibition” value was 1.86% [at 228 µM] (inactive).

Regarding `Cc1ccsc1CN(C)c1ncnc2ccc(-c3ccoc3C)cc12`, the “activity change, negative = inhibition” value was -12.8% (inactive).

Regarding `CC(=O)N1CCN(c2ccc(NS(=O)(=O)c3ccc4c(c3)CC(=O)N4)cc2)CC1`, the “activity change, negative = inhibition” value is -18% [at 228 µM] (inactive).

On to `O=C1NC(=O)/C(=C/c2cccn2-c2ccc(P(O)O)cc2)N1`, for which the “activity change, negative = inhibition” value is -2.2% (inactive).

Consider `c1cncc(-c2ccc(CNc3nc(N4CCCC4)nc4ccccc34)cc2)c1`, for which the “activity change, negative = inhibition” value is 14.6% (inactive).

With `Oc1ccc(CNc2ccc3ccccc3n2)c2cccnc12`, the “activity change, negative = inhibition” value is -3.86% (inactive).

`O=C1c2ccccc2NC(c2ccc(Br)o2)N1O` (stereo not given): the “activity change, negative = inhibition” value is -8.79% (inactive).

In the case of `O=S1(=O)N=C(Oc2cccc(C(F)(F)F)c2)c2ccccc21`, the “activity change, negative = inhibition” value is -0.689% (inactive).

With `Cc1cnc(-c2ccccc2C(C)C)nc1NCC1CCN(c2cccnc2)C1` (stereo not given), the “activity change, negative = inhibition” value was 2.78% (inactive).

Regarding `Cc1ccc(NS(=O)(=O)c2ccc3c(c2)n(C)c(=O)n3C)cc1C`, the “activity change, negative = inhibition” value was -2.61% (inactive).

As to `Cc1ccc2nc3sc(C(=O)NC4CCC(O)CC4)cc3cc2c1` (stereo not given), the “activity change, negative = inhibition” value is -0.684% (inactive).

As to `O=C(OCC#CCSc1nnc(-c2cccc3ccccc23)o1)c1cnc[nH]1`, the “activity change, negative = inhibition” value was -5.48% (inactive).

In the case of `O=C1C2=C(CN1c1ccccc1)NC(Nc1nc3ccccc3o1)=NC2c1ccccc1Cl` (stereo not given), the “activity change, negative = inhibition” value is -1.61% (inactive).

For `Cn1nnnc1Sc1ncnc2scc(-c3cccc4ccccc34)c12`, the “activity change, negative = inhibition” value is 2.19% (inactive).

Turning to `N#Cc1c(-c2ccc(-c3ccccc3)cc2)no[n+]1[O-]`, the “activity change, negative = inhibition” value was 0.93% (inactive).

In the case of `O=C(Nc1ccc(Cl)c(C(F)(F)F)c1)Nc1nnc(-c2ccncc2)s1`, the Potency entry is “inactive”.

Consider `Cc1cc(NC(=S)N2CCN(c3cccc(C(F)(F)F)c3)CC2)nc2ccccc12`, for which the “activity change, negative = inhibition” value was 0.0159% (inactive).

Consider `COc1cc(F)c(S(=O)(=O)N2CCCN(S(=O)(=O)c3cccc(NC(C)=O)c3)CC2)c(F)c1`, for which the “activity change, negative = inhibition” value was -3.02% (inactive).

For the compound `N#Cc1ccc(-c2ccc(CNc3ccc(N4CCN5CCCCC5C4)cc3)o2)cc1` (stereo not given), the “activity change, negative = inhibition” value was 0.863% (inactive).

On to `Nc1cc(-c2nc(Nc3ccc(F)c(F)c3)c3ccccc3n2)ccn1`, for which the “activity change, negative = inhibition” value is 5.26% (inactive).

For `COc1cc(OC)cc(-c2nnc3n2N=C(c2c(OC)cccc2OC)CS3)c1`, the “activity change, negative = inhibition” value is 5.77% (inactive).

Source of the values: PubChem BioAssay (NCATS).
